# Results from PubChem BioAssay AID642 (Vanderbilt High Throughput Screening Facility, 2007).
# About 2,000 (91%) of roughly 2,200 compounds were called active. So high a share suggests a set chosen from earlier hits. A selection follows. Unmarked numbers belong to inactive results.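 How the source made its calls: active means luminescence in either of two replicates above the same-plate mean plus 3 SD of the low-dose dopamine control; inactive means the rest.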
# Molecular target: D(1A) dopamine receptor (Homo sapiens) (UniProt P21728)
# Experiment: D1 receptor positive allosteric modulators, retest, confirmation, cell-based, HEK293 D1, CRE-luciferase, duplicate (AID 642)
# Conditions: dopamine EC30 potentiation, at 10 µM, active compounds read high
# Sequence of D(1A) dopamine receptor (Homo sapiens) (P21728 whole entry, looked up): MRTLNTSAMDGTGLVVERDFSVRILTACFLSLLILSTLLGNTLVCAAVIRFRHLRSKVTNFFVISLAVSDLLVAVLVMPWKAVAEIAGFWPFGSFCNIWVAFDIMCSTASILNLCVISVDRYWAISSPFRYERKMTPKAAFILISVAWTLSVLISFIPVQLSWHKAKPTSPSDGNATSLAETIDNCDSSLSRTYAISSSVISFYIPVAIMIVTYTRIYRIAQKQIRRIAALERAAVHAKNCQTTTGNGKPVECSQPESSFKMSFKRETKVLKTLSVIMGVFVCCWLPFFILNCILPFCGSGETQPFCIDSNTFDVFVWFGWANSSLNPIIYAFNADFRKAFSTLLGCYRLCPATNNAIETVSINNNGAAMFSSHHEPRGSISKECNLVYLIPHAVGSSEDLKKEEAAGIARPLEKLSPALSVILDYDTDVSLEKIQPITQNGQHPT
row,SMILES,luminescence
1,CCn1ncc(C2=NOC(C(=O)Nc3ccccc3C(=O)OC)C2)c1C (stereo not given),14000 (active)
2,c1ccc2c(NCC3CCCO3)nc(-c3ccncc3)nc2c1 (stereo not given),9880 (active)
3,CCn1c(=N)c(S(=O)(=O)c2ccc(F)cc2)cc2c(=O)n3ccccc3nc21,18300 (active)
4,COc1ccc(-c2cc(C(F)(F)F)nc(S(C)(=O)=O)n2)cc1OC,10100 (active)
5,CCNc1nc(NCC)nc(N(C)n2cnnc2)n1,15800 (active)
6,CCCS(=O)(=O)N1CCC(C(=O)NCCc2ccc(OC)c(OC)c2)CC1,7140
7,COC(=O)C(C)C1Sc2ccccc2NC1=O (stereo not given),11200 (active)
8,CN(C)c1nc(N)nc(CSc2nnnn2-c2cccc3ccccc23)n1,7470 (active)
9,CCOc1cc(C(=O)N2CCc3cc(OC)c(OC)cc3C2)ccc1OC(F)F,24600 (active)
10,CCOC(=O)c1c(NC(=O)CSc2nnc(Cc3csc(N)n3)n2C)sc(C)c1C,9070 (active)
11,CC1CCN(c2nc3c(c(=O)[nH]c(=O)n3C)n2CCCc2ccccc2)CC1,14000 (active)
12,c1ccc(COc2nsnc2N2CCOCC2)cc1,9440 (active)
13,CC(=O)OC(C)C[N+](C)(C)C (stereo not given),6620 (active)
14,COc1ccc(S(=O)(=O)Nc2ccc(S(=O)(=O)N3CCCCC3)cc2)cc1OC,13000 (active)
15,CCCc1nc(-c2ccccc2O)n(-c2ccccc2)n1,14800 (active)
16,Cn1c(/C(C#N)=C2/CCCCCN2)nc2ccccc21,15000 (active)
17,O=C(c1ccco1)N1CCN=C1SCc1cccc(Cl)c1,9520 (active)
18,O=C(NCc1ccccn1)c1ccc2nc(-c3ccco3)c(-c3ccco3)nc2c1,10400 (active)
19,CCc1cc(=O)oc2cc(OCC(=O)N3CCCc4ccccc43)ccc12,14000 (active)
20,CC(C)c1cc(C(=O)O)on1,5510

row,SMILES,luminescence
1,COc1nc(NCc2ccc(Cl)cc2)nc(OC)n1,13700 (active)
2,COc1ccc(CCN(C)C(=O)C2CCCN(Cc3ccc(OC)c(OC)c3)C2)cc1OC (stereo not given),7890 (active)
3,O=S(=O)(c1cccs1)N1CCc2ccccc2C1,12600 (active)
4,CCOc1ccc(Nc2oc(Cc3ccccc3)nc2C#N)cc1,10900 (active)
5,COc1ccc(Nc2oc(-c3ccccc3Cl)nc2C#N)cc1,15100 (active)
6,CCSc1nc(C)nc2c1oc1ccccc12,15900 (active)
7,CCOC(=O)/C=c1\s/c(=C\c2ccccc2OC)c(=O)n1CC(=O)N1CCOCC1,15600 (active)
8,COc1ccc(Nc2cc(C)nc(-n3nc(C)cc3C)n2)cc1,13700 (active)
9,CCCc1nc(N)nc2c1C(=O)CC(C)(C)C2,24100 (active)
10,CCOc1cc(-c2noc(CCC(=O)N3CCOCC3)n2)ccc1OC,10500 (active)
11,O=c1cc(-c2ccccc2)nc(N2CCCCC2)[nH]1,12700 (active)
12,CCSc1ncnc2c(C#N)c3n(c12)CCCCC3,18600 (active)
13,COc1ccc(-c2nn3c(-c4ccccc4)nnc3s2)cc1OC,22300 (active)
14,CCCCNc1nc2ccccc2nc1NS(=O)(=O)c1cccs1,15900 (active)
15,COc1ccc(NC(=O)C2CCCN(S(=O)(=O)c3cccc4cccnc34)C2)cc1OC (stereo not given),13800 (active)
16,CC(C)n1c(C(O)c2ccccc2)nc2ccccc21 (stereo not given),6650 (active)
17,N#Cc1nc(N)nc(N(c2ccccc2)c2ccccc2)n1,13100 (active)
18,O=C(CSc1nnc2scc(-c3ccc(F)cc3)n12)NCc1ccco1,11300 (active)
19,COc1ccc(CCNC(=O)CCn2c(=O)oc3ccccc32)cc1OC,12500 (active)
20,CCCSc1nc2c(c(=O)[nH]c(=O)n2C)n1CCc1ccccc1,24800 (active)
